In PubChem BioAssay one finds inhibition data, which are given here for 40 compounds.

Several values for one entry are separate records, joined by “and”; a condition that tells them apart may be missing. Identical values can stand only once. Values without a mark were called inactive. Activity calls are given as the source filed them. No stated cut-off is given here; in the data, active means inhibition above about 31%; inactive means the rest.

As usually defined, the inhibition is the change of the read-out against control, counted positive when it falls.

The nature of the experiment: 384-well plate pilot, post-Golgi transport modulator project, inhibition of yeast transport mutant growth (AID 636). To be noted: absorbance 615 nm, about 18 h, hits give high values.
Consider `O=C1CCCN1CCCNc1ncnc2c1[nH]c1ccc(Cl)cc12`, for which the inhibition is -7.6%.
As for `C=CCNS(=O)(=O)c1ccc2nsnc2c1`, the inhibition was 0.27%.
With `O=C(O)c1oc2ccccc2c1-n1cccc1`, the inhibition is -4.8%.
The result for `COCCn1c(SCc2csc(-c3ccccc3)n2)nc2ccccc21` reads 1.3%; that for `Nc1nc2ccccc2n1C(=O)CCc1ccccc1`, -2.11%.
On to `Cc1cccc2cc(CN(CCN3CCCC3)C(=O)NC3CCCCC3)c(=O)[nH]c12`, for which the inhibition was -6.08%.
For the compound `Cc1ccc(-c2noc(CCC(=O)NCCc3ccccc3Cl)n2)cc1`, the inhibition is -3.29%.
The result for `COc1ccc2c(c1OC)C(=O)OC2C1c2c(cc3c(c2OC)OCO3)CCN1C` (stereo not given) reads 1.95% and -2.86%.
`CCOC(=O)CNC(=O)Nc1nnc(-c2ccc(OCC)cc2)o1`: the inhibition was -1.08%.
The result for `C/C(N)=C(/C#N)C(=O)COC(=O)CCSc1ccccc1` reads -0.13%; that for `CCOC(=O)C1=C(C)NC(C)=C(C(=O)OCC)C1C(=O)OC1CCOC1=O` (stereo not given), -5.27%.
Regarding `CCC1(NC(C)=O)CC2CC1CC2NC(C)=O` (stereo not given), the inhibition was -3.2%.
With `CC(C)COc1nc2ccccc2nc1C(C#N)C(=O)NC1CCCCC1` (stereo not given), the inhibition is -4.67%.
For `CCc1cc(C(=O)OC)c(NC(=O)CCC(=O)O)s1`, the inhibition is -2.53%.
For `Cc1cccc2cc(CN(CCCO)C(=O)Nc3ccc(Cl)cc3)c(=O)[nH]c12`, the inhibition was -5.32%.
The same measure for `O=C(CCN1CCN(C(=O)c2ccco2)CC1)Nc1ccc(F)cc1`: -4.93%; for `CCC(=NC(C)c1ccccc1)c1c(O)n(C)c(=O)n(C)c1=O` (stereo not given): -2.89%.
As for `O=C(O)CCCCCNc1nc(=S)[nH]c2ccccc12`, the inhibition was -5.92%.
As for `CCOC(=O)N1CCN(C(=O)c2ccc3nc4cc(Cl)ccc4c(=O)n3c2)CC1`, the inhibition is -3.07%.
With `COc1ccc(OC)c(C(=O)CSc2nnc(-c3ccc(OC)c(OC)c3)o2)c1`, the inhibition was -5.32%.
Take `C[C@H](NC(=O)NCc1cccs1)C(=O)O`: the inhibition is -3.87%.
As for `CC1CCN(CC(O)COC2CCC(C(C)(C)C)CC2)CC1` (stereo not given), the inhibition is 97.8% (active).
In the case of `Cc1cccc(N2CCN(C(=O)Cn3ccc4ccccc4c3=O)CC2)c1C`, the inhibition was -4.34%.
With `Cc1cc(NC(=O)CCC(=O)N(c2cccnc2)C(C(=O)NC2CCCC2)c2ccccc2F)no1` (stereo not given), the inhibition is 3.2%.
Consider `Cc1ccc(NC(=O)CCC(=O)O)cc1F`, for which the inhibition is -6.3%.
The same measure for `CC1C=CC(C)C(C(=O)O)C1C(=O)O` (stereo not given): -0.65%; for `Cc1ccc(-c2nnn(CC(=O)N(CC3CCCO3)C(C(=O)NC(C)(C)C)c3ccc(F)cc3)n2)o1` (stereo not given): -1.07%.
As for `CN(C)C(=O)c1ccc(COc2ccccc2Br)o1`, the inhibition is -9.05%.
Consider `CCOC(=O)C1C2C=CC3(CN(c4cccc(Cl)c4)C(=O)C13)O2` (stereo not given), for which the inhibition was -4.4%.
The result for `O=C(NCCC1=CCCCC1)C1CCN(C(=O)Nc2ccccc2)CC1` reads -2.21%.
Regarding `CCOC(=O)C1CCN(c2c(N(C)Cc3ccco3)c(=O)c2=O)CC1`, the inhibition is 0.13%.
Take `CCN(CC)CCn1c2ccccc2c2nc(C)sc21`: the inhibition was -5.32%.
In the case of `COc1cc(C(=O)OCC(=O)N(C)Cc2ccccc2)cc(OC)c1OC`, the inhibition is -5.34%.
As for `COc1ccc(C)cc1NC(=O)COCC(=O)O`, the inhibition is -6.89%.
Consider `Cc1c(C(=O)O)sc2ncn(C)c(=O)c12`, for which the inhibition is -7.76%.
Turning to `O=C(COC(=O)C1=COCCO1)Nc1ccccc1Oc1ccccc1`, the inhibition is -7.37%.
The same measure for `O=C(Nc1cccc2ccccc12)c1cnccn1`: -7.53%.
The same measure for `CCOC(=O)c1cccnc1SCC(=O)NC(C)CC` (stereo not given): 2.08%.
As for `CCOc1nc2ccccc2nc1NS(=O)(=O)c1ccccc1`, the inhibition was -2.24%.
The same measure for `Cc1cc(N2C(=O)C3C4C=CC(C4)C3C2=O)ccc1Br` (stereo not given): -6.58%.
